Inconclusive results are not listed. Activity calls are given as the source filed them. How the source made its calls: active means hit-call score of the fitted dose curve at least 0.9, where 1 is the maximum; inactive means score below 0.9.
Each compound was assayed against Neuropeptide Y receptor type 2 (Homo sapiens) (UniProt P49146) (assay: ERF_FR_GPCR_hNPY2R: Eurofins (ERF) G Protein-Coupled Receptor (GPCR) Radioligand Binding LeadHunter Assay for human Neuropeptide Y Receptor Y2 Agoniam).
Sequence of Neuropeptide Y receptor type 2 (Homo sapiens) (P49146 whole entry, looked up): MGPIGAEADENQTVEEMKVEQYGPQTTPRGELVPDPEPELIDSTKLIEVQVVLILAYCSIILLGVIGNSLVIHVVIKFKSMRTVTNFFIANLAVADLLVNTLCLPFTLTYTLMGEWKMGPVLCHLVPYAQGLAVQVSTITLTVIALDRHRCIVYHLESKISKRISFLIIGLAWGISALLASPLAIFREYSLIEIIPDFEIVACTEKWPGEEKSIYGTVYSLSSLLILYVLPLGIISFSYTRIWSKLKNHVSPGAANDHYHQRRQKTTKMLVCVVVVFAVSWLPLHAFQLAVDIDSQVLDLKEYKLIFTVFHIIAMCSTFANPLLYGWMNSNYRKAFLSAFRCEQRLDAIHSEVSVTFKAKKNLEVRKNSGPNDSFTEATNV
Protocol: ERF_FR_GPCR_hNPY2R is a biochemical, single-readout assay that uses extracted gene-proteins in a cell-free assay. Measurements were taken 1 hour after chemical dosing in a 96-well plate. See Y2 Human Neuropeptide Y GPCR Binding (Agonist Radioligand) Assay, Cerep.ERF_FR_GPCR_hNPY2R is an assay component calculated from the ERF_FR_GPCR_hNPY2R assay. It is designed to measure radioligand binding using a type of binding reporter as detected by scintillation counting with radiometry technology.Data from the assay component ERF_FR_GPCR_hNPY2R was analyzed at the assay endpoint, ERF_FR_GPCR_hNPY2R, in the positive analysis fitting direction relative to DMSO as the negative control and baseline of activity. Using a type of binding reporter, gain-of-signal activity can be used to understand changes in binding as they relate to gene NPY2R. To generalize the intended target to other relatable targets, this assay endpoint is annotated to the gpcr intended target family, where the subfamily is neuropeptide Y.
Human cells are incubated for 60 minutes at 37 C with [125I]peptide YY ligand (0.015 nM) and NYP as control inhibitor. Test Sample Requirements: Minimum for 1) Screen: 60 ul of 10 mM stock -OR- 1 mg (pre-weighed) for 10 uM final testing. 2) Dose Response: 90 ul of 10 mM stock -OR- 1 mg (pre-weighed) for a top concentration at 10 uM.
For `O=C(/C=C/c1ccc(O)cc1)CC(=O)/C=C/c1ccc(O)cc1`, the outcome was “inactive”.

Reference: PubChem BioAssay AID2284166 (EPA ToxCast)
